Data from PubChem BioAssay (NCI).
About 83,000 compounds went through this panel and 20% of them were active in at least one assay; those are over-represented in the sample as a whole.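 The test compound was applied at a single concentration to cells in 96-well plates for 48 hours, and percent growth was recorded.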 A number with no mark means an inactive call. The source made the active and inactive calls. How the source made its calls: active means growth percent below 10; inactive means the rest.

What follows are molecules tested on SR leukemia (assay: NCI-60 one-dose screen, 48 h (100 = growth as untreated, 0 = no growth, -100 = all killed)). Conditions: 10 µM unless noted.

Structure (SMILES)	growth
CCOC(=O)C1=C(C)N=C2Sc3cccc(OC)c3N2[C@H]1c1ccccn1	96.9%
CNC(=O)c1cc(Oc2cccc3nc(Nc4ccc(Oc5ccccc5)cc4)ccc23)ccn1	30.2%
COc1ccc(-c2nc(N)ncc2Oc2ccccc2OC)c(O)c1	27.9%
CSc1nc2ncncc2[nH]1	95.2%
Nc1c2c(c(O)c3c1=C(CO)C=N3)=NCCS2=O (stereo not given)	3.82% (active)
CC(C)=CCc1cc2c(cc1O)C1=C(C(=O)C3=C(NCCS3(=O)=O)C1=O)C(C=C(C)C)O2 (stereo not given)	6.83% (active)
CC/C=C\C[C@H]1C/C=C2/C(=O)C=C[C@@H]2C/C=C\CCCC(=O)O1	0.487% (active)

What follows are molecules tested on RPMI-8226 leukemia in the same assay as above. Conditions: 10 µM unless noted.

Structure (SMILES)	growth
CO/C=C/C(=O)c1cc2cnc3c(=N)cc(NC(=O)C(C)C)c([nH]1)c23	-38.1% (active)
Cc1cc2c(-c3nc4ccccn4c3Nc3cccc4ccccc34)c(O)c(O)cc2c(O)c1-c1c(C)cc2c(-c3nc4ccccn4c3Nc3cccc4ccccc34)c(O)c(O)cc2c1O	14.5%
Cc1cc(N2CCOCC2)nc(N(CCNc2ccnc3cc(Cl)ccc23)Cc2cccs2)n1	-11.9% (active)
CCCCCCCC(=O)SCC/C=C/[C@@H]1CC(=O)NCc2cc(ccn2)C2=N[C@@](C)(CS2)C(=O)N[C@@H](C(C)C)C(=O)O1	13.6%
Cc1sc2c(c1C)c(=O)nc1c(-c3nc4ccccc4s3)n[nH]n12	87.9%
CC(C)(C)CC(C)(C)Nc1c(-c2c(O)c3ccccc3oc2=O)nc2c(Cl)cc(C(F)(F)F)cn12	99.2%
CCOc1cccc(/C=N/NC(=O)c2ccccc2Nc2ccnc(C(F)(F)F)c2)c1O	-19.7% (active)
Cc1cc2c(-c3nc4ccccn4c3NC3CCCCC3)c(O)c(O)cc2c(O)c1-c1c(C)cc2c(-c3nc4ccccn4c3NC3CCCCC3)c(O)c(O)cc2c1O	31.6%
C=CCC(=O)N[C@H](/C=C/C(=O)O)Cc1ccc(-c2cc(Cl)cc(Cl)c2)cc1	96.6%
CN1CCN(c2nc(NCCNc3ccnc4cc(Cl)ccc34)c3ccccc3n2)CC1	3.82% (active)
C[C@@H](C[C@H](CCO)c1cc(C(F)(F)F)cc(C(F)(F)F)c1)c1ccc2ccccc2c1	79.3%
C=C1C(=O)O[C@H]2[C@H]1CC/C(Cn1cc(-c3cc(C)c(C)cc3C)nn1)=C\CC[C@@]1(C)O[C@@H]21	-24.6% (active)
COc1ccc2c(CCCc3ccc(Cl)cc3Cl)c3[n+](cc2c1OC)CCc1cc2c(cc1-3)OCO2	-24.5% (active)
CCN1CCN(c2cc(C)nc(N(CCCNc3ccnc4cc(Cl)ccc34)Cc3ccc4c(c3)OCO4)n2)CC1	-49.6% (active)
O=C1CC(c2ccc(Cl)cc2)c2ncn(-c3cccc(Cl)c3)c2N1 (stereo not given)	58%
Cc1ccccc1Nc1nc2nonc2nc1Nc1cccc(C)c1C	24.4%
Fc1ccc(NCc2cn(-c3ccccc3)nc2-c2ccc(OCc3ccccc3)cc2)cc1Cl	98%
CCCCCCCC(=O)SCC/C=C/[C@@H]1CC(=O)NCc2cccc(n2)C2=N[C@@](C)(CS2)C(=O)N[C@@H](C(C)C)C(=O)O1	14.3%
COC(=O)C1CCc2sc3ncnc(Nc4cn[nH]c4C(=O)Nc4ccc(CN5CCN(C)CC5)cc4)c3c21 (stereo not given)	8.36% (active)
C=CC(=O)N(C)[C@H]1C[C@H]2OC(C)(C1OC)n1c3ccccc3c3c4c(c5c6ccccc6n2c5c31)C(=O)NC4 (stereo not given in full)	-11.3% (active)
Cc1cc(N(CCNc2ccnc3cc(Cl)ccc23)Cc2ccc3c(c2)OCO3)nc(N2CCN(C)CC2)n1	-42.3% (active)
CN1CCN(CCCOc2cccc3nc(Nc4ccc(Cl)c(C(F)(F)F)c4)ccc23)CC1	10.6%
Nc1c2c(c(O)c3c1=C(CO)C=N3)=NCCS2	-30.8% (active)
Cc1cc(O)c2c(c1)C1OC(=O)CCCCCN1C1=C2C(=O)c2cccc(OC3CC(O)C(O)C(C)O3)c2C1=O (stereo not given)	73.3%
CC1(C=O)NC(=O)NC1=O (stereo not given)	109%
COc1ccc(Nc2ncccc2NC(=O)c2cn(Cc3cccc(Oc4ccccc4)c3)nn2)cc1	86%
OCCNC(=S)Nc1ccc(-c2nc(N3C[C@H]4CC[C@@H](C3)O4)c3cccn3n2)cc1	5.44% (active)
O=C(c1ccccc1)C(c1ccccc1)N1CCOCC1 (stereo not given)	101%
